Laboratory results from PubChem BioAssay (NCI).
About 83,000 compounds went through this panel and 20% of them were active in at least one assay; those are over-represented in the sample as a whole.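 Cell lines were cultured in 96-well plates, exposed to a single compound concentration, and assessed for percent growth 48 hours later.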 Calls of active or inactive are those of the source. The calls were made as follows: active = growth percent below 10; inactive = the rest.

What was measured:
Assay in all cases: NCI-60 one-dose screen, 48 h (100 = growth as untreated, 0 = no growth, -100 = all killed)
Details in all cases: 10 µM unless noted
DU-145 prostate = tested on: DU-145 prostate
K-562 leukemia = tested on: K-562 leukemia
MALME-3M melanoma = tested on: MALME-3M melanoma
MDA-MB-231 breast = tested on: MDA-MB-231 breast
RXF 393 renal = tested on: RXF 393 renal
SF-268 CNS = tested on: SF-268 CNS
SF-295 CNS = tested on: SF-295 CNS
SF-539 CNS = tested on: SF-539 CNS
UACC-257 melanoma = tested on: UACC-257 melanoma
M14 melanoma = tested on: M14 melanoma
HT29 colon = tested on: HT29 colon
SNB-75 CNS = tested on: SNB-75 CNS
SNB-19 CNS = tested on: SNB-19 CNS
U251 CNS = tested on: U251 CNS
PC-3 prostate = tested on: PC-3 prostate
SK-MEL-5 melanoma = tested on: SK-MEL-5 melanoma
UACC-62 melanoma = tested on: UACC-62 melanoma
LOX IMVI melanoma = tested on: LOX IMVI melanoma
SK-MEL-28 melanoma = tested on: SK-MEL-28 melanoma

Measured: growth

N#CC1CCc2c(c(-c3ccc4nc(N)sc4c3)nc3ccc4[nH]ncc4c23)C1 (configuration not stated)
active: RXF 393 renal 1.38% | SF-539 CNS -0.136%
inactive: DU-145 prostate 35.4% | K-562 leukemia 29.8% | MALME-3M melanoma 68.8% | MDA-MB-231 breast 54.9% | SF-268 CNS 63.1% | SF-295 CNS 23.1% | UACC-257 melanoma 88.7% | M14 melanoma 19.8% | HT29 colon 15.4% | SNB-75 CNS 25.2% | SNB-19 CNS 67.7% | U251 CNS 46.7% | PC-3 prostate 21.8% | SK-MEL-5 melanoma 11.5% | UACC-62 melanoma 36.2% | LOX IMVI melanoma 34.2% | SK-MEL-28 melanoma 54.9%

O=S(=O)(Nc1cc(Sc2cccc3cccnc23)c(O)c2ccccc12)c1ccccc1
active: K-562 leukemia -16.8% | MALME-3M melanoma 0.404% | SF-268 CNS 8.28% | SF-539 CNS -9.98% | UACC-257 melanoma -9.38% | M14 melanoma -16.5% | HT29 colon -35.8% | U251 CNS 6.77% | SK-MEL-5 melanoma -25.2% | UACC-62 melanoma -40.1% | LOX IMVI melanoma -50.2%
inactive: DU-145 prostate 15% | MDA-MB-231 breast 25.1% | RXF 393 renal 28.7% | SF-295 CNS 21.7% | SNB-75 CNS 65.9% | SNB-19 CNS 43.4% | PC-3 prostate 20.9%

COc1ccc(C2=CN3CC=CC3CC2=O)cc1 (configuration not stated)
inactive: DU-145 prostate 98.9% | K-562 leukemia 98.4% | MALME-3M melanoma 81.6% | MDA-MB-231 breast 105% | RXF 393 renal 110% | SF-268 CNS 98.2% | SF-295 CNS 93.3% | SF-539 CNS 95% | UACC-257 melanoma 92.9% | M14 melanoma 106% | HT29 colon 90.5% | SNB-75 CNS 90.9% | SNB-19 CNS 105% | U251 CNS 94.5% | PC-3 prostate 92.1% | SK-MEL-5 melanoma 100% | UACC-62 melanoma 105% | LOX IMVI melanoma 104% | SK-MEL-28 melanoma 102%

N#C/C(=C\c1cn(Cc2ccccc2)c2ccccc12)C(=O)Nc1ncc(Cc2ccccc2Cl)s1
active: MALME-3M melanoma -7.28% | SF-295 CNS 8.89% | UACC-257 melanoma -38.2% | SNB-75 CNS -12.7% | UACC-62 melanoma -40.4%
inactive: DU-145 prostate 24.3% | K-562 leukemia 26.2% | MDA-MB-231 breast 19.8% | RXF 393 renal 40.8% | SF-268 CNS 64.1% | SF-539 CNS 13.5% | M14 melanoma 38.9% | HT29 colon 28.2% | SNB-19 CNS 72.4% | PC-3 prostate 40.6% | SK-MEL-5 melanoma 57.6% | LOX IMVI melanoma 24.7% | SK-MEL-28 melanoma 29.9%

O=C(NCc1cccc(CNC(=O)Nc2nc3ccccc3[nH]2)c1)Nc1nc2ccccc2[nH]1
active: DU-145 prostate -32.6% | K-562 leukemia 0.347% | MALME-3M melanoma -74.2% | MDA-MB-231 breast -66.6% | SF-268 CNS 0.441% | SF-295 CNS 5.41% | UACC-257 melanoma -54.1% | M14 melanoma -77.4% | HT29 colon -45.7% | SNB-75 CNS -42.2% | SNB-19 CNS 9.35% | PC-3 prostate -59.8% | SK-MEL-5 melanoma -46.5% | UACC-62 melanoma -15.9% | LOX IMVI melanoma -20.4% | SK-MEL-28 melanoma -76.9%
inactive: RXF 393 renal 43.1% | SF-539 CNS 27.5%

CCc1ccc(CCC(=O)Nc2ncc(Cc3ccccc3)s2)o1
inactive: DU-145 prostate 26.7% | K-562 leukemia 11.8% | MALME-3M melanoma 65.2% | MDA-MB-231 breast 52.5% | SF-268 CNS 61.1% | SF-295 CNS 15.1% | UACC-257 melanoma 58.9% | M14 melanoma 10.5% | SNB-19 CNS 52.9% | U251 CNS 27.2% | PC-3 prostate 26.7% | SK-MEL-5 melanoma 42.8% | UACC-62 melanoma 23% | LOX IMVI melanoma 42.4% | SK-MEL-28 melanoma 56.4%
active: RXF 393 renal 2.15% | SF-539 CNS -10.1% | HT29 colon 9.07% | SNB-75 CNS 3.46%

N#CSc1c[nH]c2cccc(/C=C/C(=O)/C=C(O)/C=C/c3cccc4[nH]cc(SC#N)c34)c12
active: DU-145 prostate -78.7% | K-562 leukemia -12.9% | MALME-3M melanoma -82.3% | MDA-MB-231 breast -78.3% | RXF 393 renal -62.9% | SF-268 CNS -31.9% | SF-295 CNS -87.7% | SF-539 CNS -68.5% | UACC-257 melanoma -27.4% | M14 melanoma -59.7% | HT29 colon -62.7% | SNB-75 CNS -23.1% | SNB-19 CNS -80.6% | U251 CNS -91.9% | PC-3 prostate -53% | SK-MEL-5 melanoma -87.5% | UACC-62 melanoma -65.4% | LOX IMVI melanoma -94.8% | SK-MEL-28 melanoma -68.2%

N#Cc1cccc(C2C3=C(COC3=O)N(CCO)c3cc4c(cc32)CCC4)c1 (configuration not stated)
active: DU-145 prostate 3.87% | K-562 leukemia 8.48% | SF-295 CNS -7.01% | SF-539 CNS -10.1% | M14 melanoma 2.59% | HT29 colon 4.8% | SK-MEL-5 melanoma -3.37%
inactive: MALME-3M melanoma 48.2% | MDA-MB-231 breast 32.4% | RXF 393 renal 35.5% | SF-268 CNS 30.4% | UACC-257 melanoma 69.4% | SNB-75 CNS 43.8% | SNB-19 CNS 23% | U251 CNS 14.6% | PC-3 prostate 22.9% | UACC-62 melanoma 45.6% | LOX IMVI melanoma 19% | SK-MEL-28 melanoma 51.2%

CCOC(=O)CC1CSC(Nc2ccccc2)=N1 (configuration not stated)
inactive: DU-145 prostate 103% | K-562 leukemia 96.4% | MALME-3M melanoma 102% | MDA-MB-231 breast 105% | RXF 393 renal 114% | SF-268 CNS 98.7% | SF-295 CNS 104% | SF-539 CNS 105% | UACC-257 melanoma 97.9% | M14 melanoma 103% | HT29 colon 96.8% | SNB-75 CNS 99.7% | SNB-19 CNS 104% | U251 CNS 99.5% | PC-3 prostate 99.9% | SK-MEL-5 melanoma 103% | UACC-62 melanoma 99.7% | LOX IMVI melanoma 97.3% | SK-MEL-28 melanoma 115%

CCn1cc(CNc2ccc(C(=O)Nc3cc4cc(OC)c(OC)cc4c(C)n3)cc2)cn1
inactive: DU-145 prostate 67.2% | K-562 leukemia 30.8% | MALME-3M melanoma 54.6% | MDA-MB-231 breast 79.6% | RXF 393 renal 80.4% | SF-268 CNS 60.6% | SF-295 CNS 60.4% | SF-539 CNS 70.5% | UACC-257 melanoma 56.2% | M14 melanoma 48.8% | HT29 colon 56.6% | SNB-75 CNS 65.2% | SNB-19 CNS 84.1% | U251 CNS 65.2% | PC-3 prostate 15.3% | SK-MEL-5 melanoma 10.3% | UACC-62 melanoma 33.5% | LOX IMVI melanoma 46.1% | SK-MEL-28 melanoma 70.5%

O=c1cc(-c2ccccc2)[nH]c2ncc(-c3ccc(F)cc3)n12
inactive: DU-145 prostate 94.6% | K-562 leukemia 18.5% | MALME-3M melanoma 77.8% | MDA-MB-231 breast 62% | RXF 393 renal 72.3% | SF-268 CNS 80.6% | SF-295 CNS 46% | SF-539 CNS 73.8% | UACC-257 melanoma 83.1% | M14 melanoma 50.4% | HT29 colon 40.6% | SNB-75 CNS 68.3% | SNB-19 CNS 68.3% | U251 CNS 56% | PC-3 prostate 56.7% | SK-MEL-5 melanoma 54.9% | UACC-62 melanoma 36.6% | LOX IMVI melanoma 65.9% | SK-MEL-28 melanoma 73.4%

C/C(=N\O)c1ccc(NC(=O)CSc2nnc(-c3cc(-c4ccc(S(C)(=O)=O)cc4)nc4ccccc34)n2-c2ccccc2)cc1
inactive: DU-145 prostate 92.6% | K-562 leukemia 73.4% | MALME-3M melanoma 94.4% | MDA-MB-231 breast 76.9% | RXF 393 renal 98.7% | SF-268 CNS 77.4% | SF-295 CNS 99.4% | SF-539 CNS 83.4% | UACC-257 melanoma 99.1% | M14 melanoma 93% | HT29 colon 102% | SNB-75 CNS 57% | SNB-19 CNS 87.6% | U251 CNS 93.5% | PC-3 prostate 68.5% | SK-MEL-5 melanoma 74.8% | UACC-62 melanoma 80.6% | LOX IMVI melanoma 76.7% | SK-MEL-28 melanoma 102%

Cn1c(=O)c2[nH]c(SCC(=O)Nc3ccc(C(=O)/C=C/c4ccccc4Cl)cc3)nc2n(C)c1=O
inactive: DU-145 prostate 102% | K-562 leukemia 84.4% | MALME-3M melanoma 112% | MDA-MB-231 breast 106% | RXF 393 renal 105% | SF-268 CNS 89.7% | SF-295 CNS 90.5% | SF-539 CNS 101% | UACC-257 melanoma 86.1% | M14 melanoma 99.5% | HT29 colon 119% | SNB-75 CNS 77.1% | SNB-19 CNS 97.1% | U251 CNS 91.9% | PC-3 prostate 93.4% | SK-MEL-5 melanoma 90% | UACC-62 melanoma 95.6% | LOX IMVI melanoma 96.4% | SK-MEL-28 melanoma 99.9%

N#C/C(=C\C=C\c1ccc(-c2cc(Cl)ccc2Cl)o1)c1nc2ccccc2s1
inactive: DU-145 prostate 112% | K-562 leukemia 100% | MALME-3M melanoma 95.4% | MDA-MB-231 breast 72% | RXF 393 renal 99.3% | SF-268 CNS 98.6% | SF-295 CNS 96.5% | SF-539 CNS 93.9% | UACC-257 melanoma 95% | M14 melanoma 103% | HT29 colon 108% | SNB-75 CNS 77.1% | SNB-19 CNS 92.2% | U251 CNS 107% | PC-3 prostate 93.2% | SK-MEL-5 melanoma 97.5% | UACC-62 melanoma 83.1% | LOX IMVI melanoma 90.9% | SK-MEL-28 melanoma 118%

O=C1c2ccccc2C(=O)C1c1ccc(Br)cc1
inactive: DU-145 prostate 118% | K-562 leukemia 104% | MALME-3M melanoma 88.8% | MDA-MB-231 breast 89.4% | RXF 393 renal 121% | SF-268 CNS 113% | SF-295 CNS 90.5% | SF-539 CNS 104% | UACC-257 melanoma 110% | M14 melanoma 109% | HT29 colon 101% | SNB-75 CNS 65% | SNB-19 CNS 104% | U251 CNS 95.8% | PC-3 prostate 97.9% | SK-MEL-5 melanoma 107% | UACC-62 melanoma 98.3% | LOX IMVI melanoma 88.9% | SK-MEL-28 melanoma 98%
